Compounds with a hit are over-represented: about 3.7% of the library has one in this group of screens.
Kir21 inh = blocks the mouse Kir2.1 inward-rectifier potassium channel; actives 0.85% (n = 310,000); AID 1672; B-score at 10 µM; HEK293-Kir2.1, FluxOR thallium flux fluorescence; stronger effect = lower value; P35561;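 active = fluorescence ratio B-score at or below minus 3 SD of library scores, with starting-brightness B-score within 2 SD, cut at about -4.2 in these data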;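 also: channel flux triggered by added potassium and thallium sulfate stimulus; B-score of peak minus minimum fluorescence over baseline after thallium stimulus; more negative B-score means stronger Kir2.1 block with less thallium influx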
CHT PAM = allosterically activates the human high affinity choline transporter | AID 488977 | actives 0.49% (n = 310,000) | B-score at 10 µM | Q9GZV3 | CHT-expressing cells, membrane potential dye, choline EC20; stronger effect = higher value; LV-AA mutant CHT in HEK293 cells;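 active = initial fluorescence not abnormally high and integrated response B-score, plate-corrected, over 3 SD above library mean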
Target sequence (Q9GZV3 whole entry, looked up): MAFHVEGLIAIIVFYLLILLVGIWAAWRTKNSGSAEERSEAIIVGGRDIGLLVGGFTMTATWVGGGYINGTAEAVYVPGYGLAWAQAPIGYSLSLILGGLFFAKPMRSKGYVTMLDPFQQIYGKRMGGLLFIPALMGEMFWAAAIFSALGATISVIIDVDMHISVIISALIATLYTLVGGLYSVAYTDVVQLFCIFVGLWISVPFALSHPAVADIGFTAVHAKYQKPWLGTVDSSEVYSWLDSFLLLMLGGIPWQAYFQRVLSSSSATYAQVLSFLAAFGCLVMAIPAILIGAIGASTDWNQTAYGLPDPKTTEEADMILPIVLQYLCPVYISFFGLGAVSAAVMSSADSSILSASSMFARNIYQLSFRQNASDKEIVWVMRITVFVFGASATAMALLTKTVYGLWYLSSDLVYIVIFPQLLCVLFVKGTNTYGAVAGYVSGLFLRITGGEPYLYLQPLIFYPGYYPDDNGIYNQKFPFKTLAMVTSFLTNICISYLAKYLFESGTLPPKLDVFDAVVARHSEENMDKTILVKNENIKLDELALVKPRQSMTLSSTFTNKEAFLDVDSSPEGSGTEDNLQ
CHT inh = inhibitors of human choline transporter CHT; Q9GZV3; CHT-expressing cells, membrane potential dye, choline response; stronger effect = lower value; B-score at 10 µM; actives 0.86% (n = 310,000); AID 488975;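 active = B-score over 3 SD under the library average, and starting fluorescence ratio not unusually high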;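 also: choline stimulus applied at its EC90 after an EC20 pre-addition; B-score computed on integrated fluorescence ratio after choline addition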
TMEM16A act = mouse TMEM16A channel activation, primary screen | actives 0.3% (n = 340,000) | B-score at 10 µM | HEK293 TMEM16A/YFP-H148Q/I152L, iodide quench fluorescence; stronger effect = lower value | Q8BHY3;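 active = fluorescence-ratio B-score plate-corrected deviation score at least 3 library SD below zero, with starting fluorescence score within 5 deviations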;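 also: channel opened by trigger with iodide after compound preincubation; score built on the fluorescence ratio of max minus min over baseline; more negative score means more quench and so TMEM16A activation or potentiation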
GPR7 antag = antagonists of human GPR7 (neuropeptides B/W receptor 1). GPR7-expressing cells, fluorescence antagonist assay. inhibition, % at 4.4 µM. actives 1.1% (n = 290,000). AID 1861; in the data active = inhibition above about 16%, passing the limit was not always enough;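 also: cells stimulated with the agonist NPW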
TMEM16A inh = blocks the mouse calcium-activated chloride channel TMEM16A. Q8BHY3. HEK293 TMEM16A/YFP iodide influx fluorescence, ionomycin. normalized B-score (activity score, 25-100; higher = stronger inhibition) at 10 µM. actives 1.2% (n = 310,000);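 active = ratio plate-corrected score three or more library SD toward inhibition, starting fluorescence score within five deviations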;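 also: score derived from kinetic fluorescence span divided by baseline fluorescence per well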
CHT act confirm = confirmation of human choline transporter (CHT) activators. shares compounds with CHT PAM. actives 91% (n = 2,500). activation, % at 10 µM. CHT-expressing cells, membrane potential dye fluorescence (FDSS); % of choline EC20–EC90 response window; HEK293 expressing CHT LV-AA mutant; choline added at its EC20. AID 504833;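 active = primary screen active, with duplicate mean activation above negative control mean plus 3 SD, cut at about 11% in these data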
HEK293 MP dye = activity in parental HEK293 cells lacking CHT; ratio readout change at 10 µM, hits read low; actives 62% (n = 2,500); AID 623908; membrane potential dye fluorescence (FDSS); measured after EC20 choline addition; shares compounds with CHT PAM;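 active = duplicate-averaged ratio beyond 3 SD from buffer wells, up or down, though filed actives are nearly all decreases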
Large screens that a line does not name were inactive (follow-up assays come after a bar, where shown); ! = not confirmed by another sample.

CC1(C)CC(C(=O)NCCC(c2ccccc2)c2ccco2)CCO1 (stereo unspecified)	none
Cc1ccnc(SCCn2c(N3CCOCC3)nc3c2c(=O)[nH]c(=O)n3C)n1	CHT PAM 10 | CHT act confirm 65 | HEK293 MP dye -58
CCCSc1nc2cc(OC)c(OC)cc2c(=N)n1CCCN1CCOCC1	CHT PAM 6.5 | CHT act confirm 53 | HEK293 MP dye -40
C#CCOCCOCCOCCNc1nc(N2CCN(C(=O)CCCCCCCCCCNC(=O)[C@H]([C@@H](C)CC)n3cc(CCCCN=C(N)N)nn3)CC2)nc(N2CCN(C(=O)CCCCCCCCCCNC(=O)[C@H](CCCCN)n3cc(C[C@@H](C)CC)nn3)CC2)n1	none (no result: Kir21 inh, TMEM16A act, GPR7 antag)
CCN1CCN(c2nc3c(c(=O)[nH]c(=O)n3C)n2CCSc2nc3ccccc3s2)CC1	CHT PAM 13 | CHT act confirm 40 | HEK293 MP dye -45
Cn1c(-c2ccc3ccccc3n2)nc2cnccc21	none | CHT act confirm 44.6 | HEK293 MP dye -39.5
COc1ccc(NC(=O)Cn2ccc3c(OC)cccc3c2=O)cc1	none | CHT act confirm inactive | HEK293 MP dye inactive
CC1COC(c2cccn2Cc2ccccc2Cl)=N1 (stereo unspecified)	none
O=C(Nc1nc2nccc(-c3ccccc3)n2n1)c1ccccc1	none
O=C(Nc1ccc(C(=O)Nc2ccccc2Cl)cc1)c1cccnc1	none
CC1CCN(c2ccccc2NC(=O)c2ccc(Br)o2)CC1	none
Cc1cc(NC(=O)c2cnn3cccnc23)no1	CHT PAM 7.66 | CHT act confirm 62.9 | HEK293 MP dye -53.9
CCOC(=O)c1c(CN2CCN(C)CC2)n(C)c2cc(Br)c(OC)cc12	GPR7 antag 19 | CHT act confirm 39 | HEK293 MP dye -55
COCCN(CC(=O)Nc1cccc(C)c1C)C(=O)c1cc(-c2ccncc2)nc2ccccc12	none (no result: Kir21 inh, CHT PAM, CHT inh, GPR7 antag, TMEM16A inh)
O=C(CSc1ccc2nnc(-c3cccnc3)n2n1)N1CCOCC1	CHT PAM 7.1 | CHT act confirm 30 | HEK293 MP dye -26
CC(=O)c1ccc(NC(=O)CSc2ccc3nnc(-c4ccccn4)n3n2)cc1	none | CHT act confirm 49 | HEK293 MP dye -46
Cc1cc(OC(C)C(=O)NCCN2CCOCC2)c2c(C)c(C)c(=O)oc2c1 (stereo unspecified)	none | CHT act confirm 58 | HEK293 MP dye -56
C=CC[n+]1ccc2ccccc2c1C	CHT PAM 7.74 | CHT act confirm 64.7 | HEK293 MP dye -60.7
Cc1ccc(C)c(-c2[nH]ncc2CN2CCCC(CO)(Cc3ccccc3C)C2)c1 (stereo unspecified)	CHT PAM 6.4 | CHT act confirm 17 | HEK293 MP dye inactive
Cc1cccn2c(=O)c(C=O)c(Cl)nc12	CHT PAM 6.6 | CHT act confirm 42 | HEK293 MP dye -31
CN1CCN(NC(=O)c2cc(-c3ccc(Cl)s3)nc3ccccc23)CC1	Kir21 inh -4.5 | CHT act confirm inactive | HEK293 MP dye -37
O=C(NCC1CCCO1)c1cc2cc(Cl)ccc2[nH]1 (stereo unspecified)	none
Cc1cccc(NC(=O)CSCC(=O)NCc2ccco2)c1	none
Cc1cc(=O)oc(C)c1C(=O)Nc1cccc(F)c1	none
CCN(CC)CCn1c(=N)n(CC(O)COc2cccc(C)c2)c2ccccc21 (stereo unspecified)	Kir21 inh -7.93, CHT PAM 6.43 | CHT act confirm 54.1 | HEK293 MP dye inactive
CCOc1ccc(NC(=O)CC2C(=O)N(c3ccc(OC)c(Cl)c3)C(=S)N2C2CC2)cc1 (stereo unspecified)	none
CCC1CCc2sc(C(=O)NCC(c3ccc(OC)cc3)N3CCCC3)cc2C1 (stereo unspecified)	none (no result: GPR7 antag) | CHT act confirm 22.1 | HEK293 MP dye inactive
CC(C)CCOc1ccc(C2CC(=O)N(C)C2=O)cc1 (stereo unspecified)	none
Cc1cc(OC(C)C(=O)NCCCN2CCOCC2)c2c(C)cc(=O)oc2c1 (stereo unspecified)	none | CHT act confirm 50 | HEK293 MP dye -41
COc1cc2nc(N3CCN(C(=O)c4ccco4)CC3)nc(N)c2cc1OC	CHT PAM 6.5! | CHT act confirm 37 | HEK293 MP dye -26
